Data published in PubChem BioAssay AID2284087 (EPA ToxCast).
The source made the active and inactive calls. Rule for the calls: active = hit-call score of the fitted dose curve at least 0.9, where 1 is the maximum; inactive = score below 0.9.

molecular target: human Flt-1 (VEGFR1) (FLT1) Receptor Tyrosine Kinase, FLT1 (gene 2321) (UniProt P17948); assay: ERF_FR_ENZ_hFLT1: Eurofins (ERF) Enzymatic Radiometric [Km ATP] KinaseProfiler LeadHunter Assay for human Flt-1 (VEGFR1) (FLT1) Receptor Tyrosine Kinase
Sequence (P17948 whole entry, looked up): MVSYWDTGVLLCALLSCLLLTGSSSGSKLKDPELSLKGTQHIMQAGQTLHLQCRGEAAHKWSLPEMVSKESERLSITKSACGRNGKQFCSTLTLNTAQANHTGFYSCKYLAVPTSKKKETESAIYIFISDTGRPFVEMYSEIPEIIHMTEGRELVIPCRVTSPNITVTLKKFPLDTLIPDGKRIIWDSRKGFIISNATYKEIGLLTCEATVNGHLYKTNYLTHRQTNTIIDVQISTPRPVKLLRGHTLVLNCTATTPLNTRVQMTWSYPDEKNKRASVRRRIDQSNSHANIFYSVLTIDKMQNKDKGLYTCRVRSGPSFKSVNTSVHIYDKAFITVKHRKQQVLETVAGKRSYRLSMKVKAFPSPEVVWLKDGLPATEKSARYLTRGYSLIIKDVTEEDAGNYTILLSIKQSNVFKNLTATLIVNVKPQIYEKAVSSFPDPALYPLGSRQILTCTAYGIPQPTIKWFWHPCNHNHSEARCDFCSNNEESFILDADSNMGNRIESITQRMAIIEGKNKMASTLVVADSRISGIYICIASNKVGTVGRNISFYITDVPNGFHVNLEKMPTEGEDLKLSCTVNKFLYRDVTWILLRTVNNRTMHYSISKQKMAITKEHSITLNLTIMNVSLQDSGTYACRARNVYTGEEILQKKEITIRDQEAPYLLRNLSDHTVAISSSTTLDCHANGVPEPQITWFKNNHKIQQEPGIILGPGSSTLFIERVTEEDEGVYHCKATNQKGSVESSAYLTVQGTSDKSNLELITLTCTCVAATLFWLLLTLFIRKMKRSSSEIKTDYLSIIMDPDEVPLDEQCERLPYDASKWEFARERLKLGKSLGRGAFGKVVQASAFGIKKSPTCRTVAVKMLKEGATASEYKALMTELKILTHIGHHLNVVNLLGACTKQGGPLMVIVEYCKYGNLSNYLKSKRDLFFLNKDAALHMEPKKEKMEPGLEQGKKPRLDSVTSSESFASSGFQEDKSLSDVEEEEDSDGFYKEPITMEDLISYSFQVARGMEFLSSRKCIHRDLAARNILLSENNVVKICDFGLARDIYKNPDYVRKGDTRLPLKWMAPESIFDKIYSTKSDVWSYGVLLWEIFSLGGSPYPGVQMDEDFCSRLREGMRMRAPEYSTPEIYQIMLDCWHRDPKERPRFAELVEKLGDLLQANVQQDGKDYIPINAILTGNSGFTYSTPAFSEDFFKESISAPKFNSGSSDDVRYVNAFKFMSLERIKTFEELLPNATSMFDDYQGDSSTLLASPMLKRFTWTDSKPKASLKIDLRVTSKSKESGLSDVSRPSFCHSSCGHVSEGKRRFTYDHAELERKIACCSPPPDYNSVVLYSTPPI
Protocol: ERF_FR_ENZ_hFLT1 is a biochemical, single-readout assay that uses extracted gene-proteins in a cell-free assay. Measurements were taken 0.25 hour after chemical dosing in a 96-well plate. See Flt-1 (VEGFR1) Human RTK Kinase Enzymatic LANCE Assay [Km ATP], Cerep.ERF_FR_ENZ_hFLT1 is an assay component calculated from the ERF_FR_ENZ_hFLT1 assay. It is designed to measure enzyme activity using a type of enzyme reporter as detected by fluorescence intensity with LANCE technology.Data from the assay component ERF_FR_ENZ_hFLT1 was analyzed at the assay endpoint, ERF_FR_ENZ_hFLT1, in the positive analysis fitting direction relative to DMSO as the negative control and baseline of activity. Using a type of enzyme reporter, loss-of-signal activity can be used to understand changes in enzymatic activity as they relate to gene FLT1. To generalize the intended target to other relatable targets, this assay endpoint is annotated to the kinase intended target family, where the subfamily is receptor tyrosine kinase.
Flt1 (h) is incubated with 8 mM MOPS pH 7.0, 0.2 mM EDTA, 250 uM […], 10 mM MgAcetate and [g- 33P]-ATP (specific activity and concentration as required). The reaction is initiated by the addition of the Mg/ATP mix. After incubation for 40 minutes at room temperature, the reaction is stopped by the addition of phosphoric acid to a concentration of 0.5%. […]

Compound	outcome
O=C(/C=C/c1ccc(O)cc1)CC(=O)/C=C/c1ccc(O)cc1	inactive
